# Measured values taken from PubChem BioAssay (NCATS).
# “And” between values parts separate entries of the source, which are not always exact repeats. Equal entries are not always repeated. Inconclusive results are not listed. A number with no mark means an inactive call. The source made the active and inactive calls. The call rests on the fitted dose curve; in most records, active means well fitted inhibition curve with a large enough effect; inconclusive means small, poorly fitted or top-dose-only effect; inactive means flat fitted curve, though single readings scatter.
# Legend:
# CRL-7250 = normal cell line; assay: Cytotoxic Profiling of Annotated Libraries Using Quantitative High-Throughput Screening (AID 1296008); conditions: Five cell lines viability, CellTiter-Glo ATP luminescence, 48-72 h; max response: stronger effect = lower value; on max response: on the % scale 0 is the no-effect control and ±100 the full control effect
# Procedure, shortened: (§1)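 Compounds were pin-transferred onto cells and incubated 48 or 72 hr at 37 degree Celsius, 95% humidity. CellTiter-Glo was added, plates sat 10 min at room temperature, then ATP-coupled luminescence was imaged as the viability read-out.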
# KB-3-1 = assay: as above; conditions: Five cell lines viability, CellTiter-Glo ATP luminescence, 48-72 h; max response: stronger effect = lower value
# Procedure, shortened: as §1
# PC49 = assay: qHTS profiling for inhibitors of Plasmodium falciparum proliferation (AID 504749); conditions: P. falciparum in erythrocytes, SYBR Green DNA, 72 h; series mostly up to 28.7 µM
# Procedure, shortened: (§2)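 Quantitative HTS: compounds pinned into medium, infected erythrocytes added (0.3% parasitemia, 2.5% hematocrit), 72 h culture at 37 C under 5% CO2. Saponin/Triton lysis with SYBR Green I, overnight RT, then fluorescence read.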
# SC27B = assay: as above; conditions: P. falciparum in erythrocytes, SYBR Green DNA, 72 h; series mostly up to 28.7 µM
# Procedure, shortened: as §2
# TAB109 = assay: as above; conditions: P. falciparum in erythrocytes, SYBR Green DNA, 72 h; series mostly up to 28.7 µM
# Procedure, shortened: as §2
# TAB113 = assay: as above; conditions: P. falciparum in erythrocytes, SYBR Green DNA, 72 h; series mostly up to 28.7 µM
# Procedure, shortened: as §2
# TAB165 = assay: as above; conditions: P. falciparum in erythrocytes, SYBR Green DNA, 72 h; series mostly up to 28.7 µM
# Procedure, shortened: as §2
# W2 = assay: as above; conditions: P. falciparum in erythrocytes, SYBR Green DNA, 72 h; series mostly up to 28.7 µM
# Procedure, shortened: as §2
# HEK293 = assay: Cytotoxic Profiling of Annotated Libraries Using Quantitative High-Throughput Screening (AID 1296008); conditions: Five cell lines viability, CellTiter-Glo ATP luminescence, 48-72 h; max response: stronger effect = lower value; on max response: on the % scale 0 is the no-effect control and ±100 the full control effect
# Procedure, shortened: as §1
# HaCat = assay: as above; conditions: Five cell lines viability, CellTiter-Glo ATP luminescence, 48-72 h; max response: stronger effect = lower value
# Procedure, shortened: as §1
# Further: nearly all actives have a fitted effect of over 60% in size.
# Potency means the concentration at half of the fitted maximal effect.
smiles,measurement,setting,value
O=C(Nc1ccccc1-c1ccc(Cl)cc1)c1cccnc1Cl,max response,CRL-7250,-3.67%
same,max response,KB-3-1,-17.8%
CCCN1CCC[C@H](c2cccc(O)c2)C1,Potency,PC49,inactive
same,Potency,SC27B,inactive
same,Potency,TAB109,inactive
same,Potency,TAB113,inactive
same,Potency,TAB165,inactive
same,Potency,W2,15100 nM (active)
same,max response,KB-3-1,0.305%
CC=C(C)C(=O)N[C@@H](c1ccccc1)[C@@H](O)C(=O)O[C@H]1C[C@@]2(O)[C@@H](OC(=O)c3ccccc3)[C@@H]3[C@]4(OC(C)=O)CO[C@@H]4C[C@H](O)[C@@]3(C)C(=O)[C@H](OC(C)=O)C(=C1C)C2(C)C,max response,HEK293,-78.1%
same,Potency,KB-3-1,1 nM (active)
CC1=C(O)C(=O)C=C2C1=CC=C1[C@@]2(C)CC[C@@]2(C)[C@@H]3C[C@](C)(C(=O)O)CC[C@]3(C)CC[C@]12C,Potency,HEK293,1480 nM (active)
same,Potency,HaCat,2640 nM (active)
same,Potency,KB-3-1,2960 nM (active)
COC1=CC(C)=C[C@@H](C)[C@@H](O)[C@@H](C)CC(C)=CC=C[C@H](OC)[C@H]([C@@H](C)[C@@H](O)[C@H](C)[C@@]2(O)C[C@@H](O)[C@H](C)[C@@H](C(C)C)O2)OC1=O,Potency,HEK293,11.8 nM (active)
same,Potency,KB-3-1,5.9 nM (active)
C[N+](C)(C)CC(=O)O,max response,HEK293,-2.82%
same,max response,HaCat,3.56%
same,max response,KB-3-1,-11.7% and 3.15%
C=CCC1=C(C)C(OC(=O)C2C(C=C(C)C)C2(C)C)CC1=O (centres undefined),Potency,HEK293,19300 nM (active)
same,outcome,HaCat,inactive
same,max response,KB-3-1,-7.18%
C=CCN1CC[C@]23CCCCC2[C@H]1Cc1ccc(O)cc13 (some centres undefined),Potency,PC49,inactive
same,Potency,SC27B,inactive
same,Potency,TAB109,inactive
same,Potency,TAB113,inactive
same,Potency,TAB165,inactive
CC(=Cc1csc(C)n1)[C@@H]1C[C@H]2O[C@@H]2CCC[C@H](C)[C@@H](O)[C@@H](C)C(=O)C(C)(C)[C@@H](O)CC(=O)O1,max response,HEK293,-79%
same,max response,HaCat,-20.3%
same,Potency,KB-3-1,0.4 nM (active)
CC(=O)O[C@@]12CO[C@H]1C[C@H](O)[C@@]1(C)C(=O)[C@H](O)C3=C(C)[C@@H](O)C[C@@](O)([C@@H](OC(=O)c4ccccc4)[C@@H]21)C3(C)C,Potency,HEK293,2960 nM (active)
same,Potency,KB-3-1,3320 nM (active)
C[C@]12COC(=O)C[C@@H]1CC[C@@H]1[C@H]2CC[C@@]2(C)[C@H]1CC[C@]2(C)O,outcome,HaCat,inactive
same,max response,KB-3-1,0.496%
N=c1c2c(-c3ccccc3)c(-c3ccccc3)n(Cc3ccccc3)c2ncn1C1CCC(O)CC1 (centres undefined),Potency,HEK293,418 nM (active)
same,max response,HaCat,-23%
CC(C)Oc1cccc(NC(=O)c2ccccc2C(F)(F)F)c1,Potency,CRL-7250,54500 nM (active)
same,max response,KB-3-1,-12.9%
c1ccc(C2(c3ccccc3)CC2C2=NCCN2)cc1 (centres undefined),Potency,PC49,inactive
same,Potency,SC27B,inactive
same,Potency,TAB109,inactive
same,Potency,TAB113,inactive
same,Potency,TAB165,inactive
same,max response,KB-3-1,-1.25%
CC(=CCCC1=CCC(C2=CC(=O)OC2O)OC1O)CCC1=C(C)CCCC1(C)C (centres undefined),max response,HaCat,-18.3%
same,max response,KB-3-1,-6.74%
O=S(=O)(c1ccc(Cl)cc1)c1ccc(Cl)cc1,max response,KB-3-1,-10.2%
O=C(O)CNC(=O)c1c(O)c2ccccc2n(Cc2ccccc2)c1=O,max response,HEK293,1.22%
same,outcome,HEK293,inactive
same,outcome,HaCat,inactive
same,max response,KB-3-1,5.38% and 7.42%
CCCCc1ccc(C(=O)O)nc1,Potency,PC49,inactive
same,Potency,SC27B,inactive
same,Potency,TAB109,inactive
same,Potency,TAB113,inactive
same,Potency,TAB165,inactive
same,Potency,W2,inactive
same,max response,KB-3-1,2.2%
N#C[C@H](O[C@@H]1O[C@H](CO[C@@H]2O[C@H](CO)[C@H](O)[C@H](O)[C@H]2O)[C@H](O)[C@H](O)[C@H]1O)c1ccccc1,Potency,HEK293,23500 nM (active)
CC(C)[C@H]1C(=O)N[C@H](CO)Cc2c[nH]c3cccc(c23)N1C,max response,HaCat,-1.9%
same,max response,KB-3-1,9.88%
CCCCCCCCc1ccc(O)cc1,Potency,HaCat,24600 nM (active)
same,max response,KB-3-1,-0.951%
ClC1=C(Cl)[C@]2(Cl)[C@@H]3[C@@H]4C[C@@H]([C@H]5O[C@@H]45)[C@@H]3[C@@]1(Cl)C2(Cl)Cl,max response,KB-3-1,13.3%
CCO/N=C(\CC)C1=C(O)CC(c2c(C)cc(C)cc2C)CC1=O (centres undefined),Potency,HEK293,24300 nM (active)
same,max response,HaCat,-8.94%
same,max response,KB-3-1,-11.8%
O=C(O)c1cc(Oc2ccc(C(F)(F)F)cc2Cl)ccc1[N+](=O)[O-],max response,CRL-7250,-0.373%
same,max response,KB-3-1,-8.96%
